Only a selection was taken, and hits are over-represented in it overall.
Pf Dd2 growth: inhibitors of Plasmodium falciparum Dd2 growth; P. falciparum Dd2 growth, SYBR Green, 72 h; Potency, µM (top dose mostly 28.9 µM), usual class: inhibitors; 4.3% of 120,000 active; AID 1347417; active = well fitted inhibition curve with a large enough effect; also: nearly all actives have a fitted effect of over 65% in size
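Readout: SYBR Green fluorescence, 485 nm excitation, 535 nm emission, after ~16 h lysis at 37C. Before that, Dd2-infected red cells (2.5% hematocrit) grew 72 h with compound, 29 uM top final concentration.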
Each line names hits and unclear results; the compound was inactive in the other large screens.

CCc1ccc(N2C(=O)CSC23C(=O)N(Cc2ccc(C)cc2)c2ccccc23)cc1 (configuration not stated)	none
COc1ccc(CCC(=O)N2C[C@@H](C(N)=O)[C@H](c3nc(C)no3)C2)cc1OC	none
CCn1c2ccccc2c2cc(CN3CCN(Cc4cc(OC)c(O)c(OC)c4)CC3)ccc21	Pf Dd2 growth 11µM
COc1ccc(CCNC(=O)CN2CC3CC(C2)[C@H]2CCCC(=O)N2C3)cc1OC (some centres not stated)	none
Cc1ccc(NC(=O)c2c(C)oc3ccc(O)c(CN4CCCCCC4)c23)cc1	Pf Dd2 growth 0.63µM
CCOc1cccc(CNCCCSc2nnnn2C)c1	none
CCc1ncc(CN2CCCC(C(=O)Nc3ccccc3-c3ccc(OC)cc3)C2)cn1 (configuration not stated)	none
COc1cccc(OCc2nc3ccccc3n2Cc2ccccc2)c1	none
Cn1cnc(S(=O)(=O)N2CCCC(C(=O)NCCC3=CCCCC3)CCNC(=O)CC2)c1 (configuration not stated)	none
Cc1cc2nc3n(c(=O)c2n1CC(=O)Nc1ccc(Cl)cc1F)CCC3	none
CS(=O)(=O)N1CCCCCCNC(=O)[C@@H]2CCC[C@@H]21	none
O=C(Nc1cccc(F)c1)c1cnc2c(c1)N(C(=O)Cc1cccc(C(F)(F)F)c1)CCC2	Pf Dd2 growth 11.2µM
O=C(c1ccc(Br)o1)N1CCc2nn(CC3CC3)c(=O)n2CC1	none
CCCN(C)c1nccnc1OC1CCN(C(=O)C2CCOCC2)C1 (configuration not stated)	none
O=C(c1cc2ccccc2[nH]1)N1CCC(Cc2nncn2CC2CC2)C1 (configuration not stated)	none
CC1CCC(Nc2ncnc3onc(-c4ccc(Cl)cc4)c23)CC1 (configuration not stated)	Pf Dd2 growth 4.47µM
COc1ccc(NC(=O)Cn2cc(S(=O)(=O)c3ccc(C)cc3)c(=O)c3ccccc32)cc1OC	none
COc1ccc(CNC(=O)CN2C(=O)C(c3ccccc3)=NC23CCCC3)cc1OC	none
O=C(Nc1ccc(C2(C(=O)O)CCC2)cc1)C1CC1	none
COc1ccccc1N1CCN(C(=O)c2cc3ccc4ccc(C)[nH]c4c3n2)CC1	Pf Dd2 growth 12.6µM
CCN(CC)C(=O)c1c(NC(=O)c2cccc(C)c2)sc2c1CCC(C)C2 (configuration not stated)	none
CCN(CC)CC[C@H]1CN(C(=O)NC(C)C)CC[C@H]1CC(=O)O	none
COC[C@@H]1CN(C(=O)c2ccc(OC)c(F)c2)C[C@H]1C(N)=O	none
CCCCCC(=O)N1CC[C@@H](CC(=O)NCc2ccc(F)cc2)[C@@H](CC)C1	none
CN(Cc1cccnc1)C(=O)CCC[C@H]1NC[C@@H]2C[C@H]1CN(Cc1ccccc1)C2	none
CNS(=O)(=O)c1cc(-c2nnc(Nc3cc(C)ccc3C)c3ccccc23)ccc1C	Pf Dd2 growth 5µM
COc1cccc(C2C(C(=O)Nc3ccc(Cl)cc3)=C(C)Nc3nc4ccccc4n32)c1OC (configuration not stated)	none
Cc1ccc(C)c(S(=O)(=O)c2cn(Cc3ccccc3)c3cc(N4CCCC4)c(F)cc3c2=O)c1	Pf Dd2 growth 10µM
CCOC(=O)C1CCN(c2cc3c(cc2NC(=O)c2ccc(OC)c(OC)c2)n(C)c(=O)n3C)CC1	Pf Dd2 growth 8.9µM
Cc1ccc(CN2C(=O)[C@@H]3C[C@@H](O)CN3C3(CN(CC4CC4)C3)C2=O)o1	none
CCCN1C(=O)CN(C2CCCCC2)C(=O)C1c1ccc(OC)c(OC)c1 (configuration not stated)	none
NC(=O)CNC(=O)c1cc2c(s1)CCN(C(=O)c1ccc(Cl)cc1)C2	none
COc1ccc(Nc2nc3c(S(=O)(=O)c4ccc(C)cc4)nnn3c3ccsc23)cc1Cl	none
COc1cccc(C(=O)N[C@H]2[C@H](O)[C@H](O)C[C@@H]2c2ccccc2)c1	none
COc1ccc(NC(=O)C2CCN(C(=O)c3ncn4c3COC(c3ccccc3)C4)CC2)cc1 (configuration not stated)	none
CCc1ccc(NC(=O)C2CCCN(c3nnc(C)c4c(C)n(-c5ccccc5)nc34)C2)cc1 (configuration not stated)	none
Cc1cccc(Cn2cc(S(=O)(=O)c3ccccc3)c(=O)c3cc(F)c(N4CCOCC4)cc32)c1	Pf Dd2 growth 8.9µM
C=CCOC(=O)C1=C(C)N=C2SC=C(CC(=O)NCc3ccco3)N2C1c1cccc(C)c1 (configuration not stated)	none
CC1=C[C@@H](CNS(=O)(=O)c2ccccc2)[C@H](C(C)C)C[C@H]1CC(=O)NCc1ccccn1	none
CC(C)Nc1ccc2nnc(C3CCC3)n2n1	none
CN1CCC(Oc2ncccc2C(=O)O)CC1	none
COCCN1CC(Cc2cccc(-c3nnc(C)s3)c2)CC1=O (configuration not stated)	none
COc1ccc(CN2CCN(Cc3cc4ccccc4[nH]3)CC2CCO)c(C)c1C (configuration not stated)	Pf Dd2 growth 8.9µM
O=C(c1ccccc1OCC1CCCN(Cc2cccnc2)C1)N1CCCCC1 (configuration not stated)	none
CCn1cc(CN(C)S(=O)(=O)c2ccc(C(=O)NC3CC3)cc2)cn1	none
c1ccc(-c2cc3c(cn2)CN(Cc2c[nH]c4ccccc24)CCN3)cc1	Pf Dd2 growth 7.9µM
